15 compounds from PubChem BioAssay (NCATS) can be followed below.

Each structure is given as a SMILES string. Results filed as inconclusive are left out. A number with no mark means an inactive call. Active and inactive are the calls of the source. Calls come from the whole dose curve; as a rule, active = well fitted inhibition curve with a large enough effect; inconclusive = small, poorly fitted or top-dose-only effect; inactive = no such curve, though single readings can be large or run the other way.
% is set by controls: 0 for no effect and ±100 for the full control effect; potency is the fitted concentration of half-maximal effect.

Chain of N-terminal Xaa-Pro-Lys N-methyltransferase 1 (Homo sapiens) (Q9BV86 whole entry, looked up): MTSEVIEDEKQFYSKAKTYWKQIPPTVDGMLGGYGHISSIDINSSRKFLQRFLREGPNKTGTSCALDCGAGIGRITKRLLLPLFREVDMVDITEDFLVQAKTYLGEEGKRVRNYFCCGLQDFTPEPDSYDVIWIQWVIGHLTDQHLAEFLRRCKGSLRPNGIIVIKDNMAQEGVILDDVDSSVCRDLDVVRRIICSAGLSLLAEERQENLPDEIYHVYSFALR

This assay deals with N-terminal Xaa-Pro-Lys N-methyltransferase 1 (Homo sapiens) (UniProt Q9BV86). Kind of assay: qHTS Assay for Inhibitors of N-terminal methyltransferase 1 (NTMT1): LOPAC validation of the NTMT1 SAHH-coupled ThioGlo3 Assay (AID 1347143).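 Note: SAH from peptide methylation measured as thiol fluorescence via SAHH coupling and ThioGlo3; nearly all actives have a fitted effect of over 70% in size.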 Conditions: recombinant NTMT1, SAHH-coupled ThioGlo3 fluorescence; series mostly up to 114 µM; activity change, negative = inhibition: at the top concentration. The method in brief:
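Inhibition of NTMT1 methylation of peptide SPKRIA is followed by converting SAH with SAHH and labelling the released thiol with ThioGlo3. Plates are read at 340/450nm before and 30 min after reagent addition, both at room temperature.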
For the compound `CC(C)Cc1ccc([C@H](C)C(=O)O)cc1`, the “activity change, negative = inhibition” value was -9.22%. Turning to `COCCOc1cc2nc[nH]c(=O)c2cc1OCCOC`, the “activity change, negative = inhibition” value is -8.06%.

As for `CC(C)NC[C@@H](O)c1ccc(O)c(O)c1`, the Potency is 50.1 µM (active). The same measure, in the same setting: to `CCOC(=O)C1=C(C)NC(C)=C(C(=O)OCC)C1c1c(F)c(F)c(F)c(F)c1F` belongs 79.4 µM (active).

As for `NC(CCCP(=O)(O)O)C(=O)O` (stereo not given), the “activity change, negative = inhibition” value is -8.34%. `CN[C@H](CC(C)C)C(=O)N[C@H]1C(=O)N[C@@H](CC(N)=O)C(=O)N[C@H]2C(=O)N[C@H]3C(=O)N[C@H](C(=O)N[C@H](C(=O)O)c4cc(O)cc(O)c4-c4cc3ccc4O)[C@H](O)c3ccc(c(Cl)c3)Oc3cc2cc(c3O[C@@H]2O[C@H](CO)[C@@H](O)[C@H](O)[C@H]2O[C@H]2C[C@](C)(N)[C@H](O)[C@H](C)O2)Oc2ccc(cc2Cl)[C@H]1O`: the “activity change, negative = inhibition” value is -8.99%. For `c1cnc2c(c1)ccc1cccnc12`, the “activity change, negative = inhibition” value is -2.42%.

Regarding `O=C(/C=C/c1ccc(O)cc1)c1ccc(O)cc1O`, the Potency is 44.7 µM (active). Still for that read-out and setting: the result for `O=C(CCCCCN1CCN(c2ccccc2-c2ccccc2)CC1)NC1CCCc2ccccc21` (stereo not given) reads 79.4 µM (active). With `CCNC(=O)[C@H]1O[C@@H](n2cnc3c(N)nc(NCCc4ccc(CCC(=O)O)cc4)nc32)[C@H](O)C1O` (stereo not given in full), the “activity change, negative = inhibition” value was -27%. Same read-out and setting: to `COC1=C(OC)C(=O)c2ccccc2C1=O` belongs -20.1%; to `Nc1ccn([C@H]2O[C@H](CO)[C@@H](O)C2(F)F)c(=O)n1`, -26.3%; to `CC1CN(S(=O)(=O)c2cccc3cnccc23)CCN1` (stereo not given), -19.9%.

Consider `NCCSSCCN`, for which the “activity change, negative = inhibition” value was -16.7%.

For the compound `CN=c1nc(-c2ccccc2)n(-c2ccccc2)s1`, the Potency was 0.316 µM (active).
